The values below come from article PMC12136788.

Substitutions are numbered along the chain they refer to. Over roughly 5,800 sequences, “enrichment r” has its median near 0.68; the highest 2% begin near 11. This is one part of a sample in which the highest values are shown more often than they occur.

First the molecules themselves.
T1: UNK ZnF1-6 (called full-length) (human, UniProt Q9C0B0 30-357)
T1 sequence: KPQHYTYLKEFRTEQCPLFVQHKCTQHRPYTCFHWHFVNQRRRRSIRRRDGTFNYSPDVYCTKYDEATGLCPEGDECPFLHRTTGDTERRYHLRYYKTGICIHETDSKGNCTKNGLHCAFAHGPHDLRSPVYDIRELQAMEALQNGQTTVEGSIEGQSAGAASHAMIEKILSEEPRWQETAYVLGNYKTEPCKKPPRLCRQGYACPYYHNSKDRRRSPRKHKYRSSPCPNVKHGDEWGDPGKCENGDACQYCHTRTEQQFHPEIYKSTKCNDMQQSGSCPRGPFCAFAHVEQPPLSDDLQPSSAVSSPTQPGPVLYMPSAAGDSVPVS

B1: ENSG00000099904:stop:overlap|stop_codon|ENSG00000099904|stop_codon|NA|stop_codon (ssRNA)
RNA: GGGAGUUCUACAGUCCGACGAUCGGGCCAUGUGCCGCCUGCACUUGGCUGCCUCCAGUCUUUUCCCCAGCCUCUCGGGGCCCUAGCAGGAUGACAAGUAGGCGGCUCUGGGGCCCAGGACAGCCCAGCUGGGGACCCAGGAGGCAACAGAGGAUUGAGCAUCA
B2: chr2:216675367:216675485:-|3pUTR|ENSG00000115461|msi1|FALSE|unique (ssRNA)
RNA: GGGAGUUCUACAGUCCGACGAUCGCCAGGCAGAGGCCAGCCCUCCGUGGUGCACACAGCACGCGCCUCAGUCCAUCCCAUUUUAGUCUUUAAACCCUCAGGAAGUCACAGUCUCCGGACACCACACCACAUGAGCCCAACAGGCAACAGAGGAUUGAGCAUCA
B3: chr15:63775065:63775180:-|CDS|ENSG00000103657|unk|FALSE|unique (ssRNA)
RNA: GGGAGUUCUACAGUCCGACGAUCUGGUUCAGCAGAUGUCCAUUCUGUUAGUGAACGCCCCCGGUCAAGCACUGAUGCACUUAUAGAAAUGGGUGUUCGAACUGGUCUAAGUUUAUUAUUUGCGCUUCUAAGACAAAGUUGGAUCAACAGAGGAUUGAGCAUCA
B4: chr14:77132432:77132533:-|3pUTR|ENSG00000177108|unk|total|mutant (ssRNA)
RNA: GGGAGUUCUACAGUCCGACGAUCUGUGAUUGCUGGACCCAGAGGCAAGAUCUGCAGAGAUGCCUGUGAGAUAUUUGCUUUCCCCGAGGGGAGUGUGGGCAUGGGAGGGGUCUGAAAAUCAGGACCCAACCCAGCCACUGAAGACAACAGAGGAUUGAGCAUCA
B5: chr7:7234405:7234460:+|CDS|ENSG00000106392|msi1_unk|FALSE|overlapping (ssRNA)
RNA: GGGAGUUCUACAGUCCGACGAUCAAUUUUUUAACCUUCCUCUGUGGAUCAGCAAUAGGAUUUCUUUUAUGUUCUCAGCUAUUUAGUAUUUUGUUGGGAGAAAAGGUUGACACCCAGCCUAAUGUUCUUCAUAAUGAUCCUCAUCAACAGAGGAUUGAGCAUCA
B6: ENSG00000137168:stop:overlap|stop_codon|ENSG00000137168|stop_codon|NA|stop_codon (ssRNA)
RNA: GGGAGUUCUACAGUCCGACGAUCCAAACUCCCAGGACCGCCCUGUGGACGACGUGAAGAUCAUUAAGGCAUACCCUUCUGGGUAGACUUGCUACCCUCUUGAGCAGCUCUUCUGAGAUGGCCCCAGUGAACCAGCUUCUAGAUCAACAGAGGAUUGAGCAUCA
B7: chr3:25596636:25596694:+|3pUTR|ENSG00000077092|msi1_unk|FALSE|overlapping (ssRNA)
RNA: GGGAGUUCUACAGUCCGACGAUCUCCCCAGUACCUUCAGUUCCAGGAUUUAAAAUGCAAGAAAAAACAUUUUUACUGCUGCUUAGUUUUUGGACUGAAAAGAUAUUAAAACUCAAGAAGGACCAAGAAGUUUUCAUAUGUAUCCAACAGAGGAUUGAGCAUCA
B8: chr6:15520333:15520434:+|3pUTR|ENSG00000008083|unk|FALSE|unique (ssRNA)
RNA: GGGAGUUCUACAGUCCGACGAUCCUUGCUGUAGGAUUCAAGCUGUCUUUGCACUAGCUCUAAAGAAGAUUUUCUUCUGGUUUUAGAGAACUAAUUUUGUUUUAGCAUUAAACUGUUGAACUUUUUUUUGUACUUAGAAAACCUCAACAGAGGAUUGAGCAUCA
B9: ENSG00000070961:be:win_6151|3pUTR|ENSG00000070961|bound_else_gene|NA|bound_elsewhere_windowed (ssRNA)
RNA: GGGAGUUCUACAGUCCGACGAUCCAAUCACUUUUUCUCUUUUAUCCUCUAACCAAAAAAUUGUUUAAUUUUGCAUCCCAAAUGUUUUUAAUCUUUGUAUAUUUUUUAAAAAUCCUUUUCUCCUCAUCAUUGCCUUUUUUGUGGCAACAGAGGAUUGAGCAUCA
B10: chr8:22006364:22006465:+|3pUTR|ENSG00000130227|msi1|total|mutant (ssRNA)
RNA: GGGAGUUCUACAGUCCGACGAUCUGUUGCUGCCCGUUGUACACAUCUCCCGUUCAGCUCUUGCCCACGGGACACUCAUCAAUCCGGUUUUAUUUUUAUUUCUUUCCUCUACCCCCAGAAACAAGCCUGUUAAUUUUUUUUCCUCAACAGAGGAUUGAGCAUCA
B11: chr13:51761002:51761103:+|3pUTR|ENSG00000139668|unk|FALSE|unique (ssRNA)
RNA: GGGAGUUCUACAGUCCGACGAUCACGGCAAGAUUGUAAUCCUGCUGUAUUCCUCGCCCUCUGUAUUCUAUCCCUUUAAAAACUAGAUAUUUAAACAUUUUAUCCUAAUGUGUUUCAUCAGAACACUUUGCACACUUUCUUACUCAACAGAGGAUUGAGCAUCA
B12: chr8:22006364:22006465:+|3pUTR|ENSG00000130227|msi1|FALSE|unique (ssRNA)
RNA: B10 RNA with C33U, C34A, C49U, C50A, C83U, C84A
B13: chr6:43186014:43186115:+|CDS|ENSG00000112659|msi1|total|mutant (ssRNA)
RNA: GGGAGUUCUACAGUCCGACGAUCCUGCUUUUCUCCUUGGUGAAGCGCUACCUUUGUGUCACGUCCCUCCUGGAUCAGCUGAACCGCAGUCCAGAGCUGGGAGCUGGAGACCAAAGCUCCCCAUGUGCCACAAGAGAGAAAAGCCAACAGAGGAUUGAGCAUCA
B14: ENSG00000147536:stop:overlap|stop_codon|ENSG00000147536|stop_codon|NA|stop_codon (ssRNA)
RNA: GGGAGUUCUACAGUCCGACGAUCUCCGCUACGUCCUCAGCAGCUACUUGCGGUGUCGCCUCAUGAAGUUCCCAAACCAGAUCUAGAUUCUUACGUGUUUCUGAGAGUGAGAGAACGACAAGAAAACAUACUGGUAGAACCAGACAACAGAGGAUUGAGCAUCA
B15: chr2:74214837:74214938:+|3pUTR|ENSG00000065911|msi1_unk|FALSE|overlapping (ssRNA)
RNA: GGGAGUUCUACAGUCCGACGAUCCUGUCCUUUUGAGGCUUAGUCAGUUUAUUGGGAAAAUGUUUAGGAUUAUUCCUUGCUAUUAGUACUCAUUUUAUGUAUGUUACCCUUCAGUAAGUUCUCCCCAUUUUAGUUUUCUAGGACCAACAGAGGAUUGAGCAUCA
B16: chr2:74214837:74214938:+|3pUTR|ENSG00000065911|msi1_unk|total|mutant (ssRNA)
RNA: B15 RNA with U40C, A41C, U64C, A65C, U83C, A84C, U130C, A131C, U138C, A139C
B17: chr19:44386474:44388102:-|CDS|ENSG00000267508|control|control|control (ssRNA)
RNA: GGGAGUUCUACAGUCCGACGAUCGGCAUGUGGUAAGGGCUUCAGUCGUAAUUCAUACCUCCUUGCCCAUCAGAGAGUGCAUAUAGAUGAGACACAGUACACACACUGUGAGCGUGGAAAGGACCUUCUGACUCAUCAAAGACUCAACAGAGGAUUGAGCAUCA
B18: ENSG00000198589:be:win_1001|CDS|ENSG00000198589|bound_else_gene|NA|bound_elsewhere_windowed (ssRNA)
RNA: GGGAGUUCUACAGUCCGACGAUCUCAACACUAGCGAUACCUUUGACAAAUGUUUCCUGGGCUCAUCAGAAACAGCAGAUGCUAAUAGAGUAUUCUGUGGUCAGAUGACUGCAGUUUACCUUUUCAGUGAAGCUCUAAAUGCAGCAACAGAGGAUUGAGCAUCA
B19: chr1:114568131:114568247:-|CDS|ENSG00000116752|unk|total|mutant (ssRNA)
RNA: GGGAGUUCUACAGUCCGACGAUCUUCCCGUUGGGUAUCCCUGGUCAGUAAGAAUUAUGAGAUUGAACGGACUAUUGUUCAGCCCGAAAAUGAAAUCUAUCAAAUUAAGCAGCAACAUGGAGAGGCAAACAAAGAAAACAUCCGCAACAGAGGAUUGAGCAUCA
B20: chr11:85659139:85659240:-|3pUTR|ENSG00000137504|msi1|FALSE|unique (ssRNA)
RNA: GGGAGUUCUACAGUCCGACGAUCGUCUGAUUUAGUAAAAUUUUAAAGCUAAAUAAUCUGAUGACUCUUGAAAGUUUAAUUGGUAGUAUGACAUUUAUGUUUUUUUCCCCCAGACUCACAGCCAAUACAAAGUUUUGAGACUCCCAACAGAGGAUUGAGCAUCA
B21: ENSG00000124766:be:win_2851|3pUTR|ENSG00000124766|bound_else_gene|NA|bound_elsewhere_windowed (ssRNA)
RNA: GGGAGUUCUACAGUCCGACGAUCUAAUCAGAUGCCAUUUUAUAUGUGGACGUAUUUAUACUGGCCAAACAUAUUUUUUCUUUUGUCCCUUUUUUUCUUUCCUUUCUUUUUACUUCCUUUAUUUCUUUAUUCCUUCCUUUUCCUCAACAGAGGAUUGAGCAUCA
B22: chr2:27041412:27041530:+|3pUTR|ENSG00000119777|msi1_unk|FALSE|overlapping (ssRNA)
RNA: GGGAGUUCUACAGUCCGACGAUCACUUCAAAAUGCCCAGCCUGCCCCAAAUGCCUCUAAGCCCCUCCCUGUCCCCUCCCUUGUAGUCCUACUUCUUCCAACUUUCCAUUCCCCAUCAUGCUGGGGGUCUUGGUCACAAGGCUCCAACAGAGGAUUGAGCAUCA

This assay deals with T1, UNK ZnF1-6 (called full-length). Description: nsRBNS (natural sequence RNA bind-n-seq); RBNS binding buffer (assumed for nsRBNS): 25 mM Tris pH 7.5, 150 mM KCl, 3 mM MgCl2, 0.01% Triton X-100, 500 ug/ml BSA, 20 U/ml SUPERase-In, 4 C; UNK is unkempt and MSI1 is Musashi-1; names of the RNAs are library labels; protein concentration not given here; high values mean tight binding.
With B1, the binding signal amounted to 1.2 enrichment R. As for B2, the binding signal was determined as 2.44 enrichment R. Consider B3, for which the binding signal came out at 0.696 enrichment R. Molecule B4 showed a binding signal of 0.528 enrichment R.

B5 returned a binding signal of 2.12 enrichment R.

On to B6, for which the binding signal worked out at 0.7 enrichment R.

B7 yielded a binding signal of 0.303 enrichment R. As for B8, the figure is 3.46 enrichment R; as for B9, 4.78 enrichment R; as for B10, 2.95 enrichment R. The molecule B11 gave a binding signal of 28.5 enrichment R.

Regarding B12, the binding signal turned out to be 41.4 enrichment R. B13: the binding signal was found to be 0.544 enrichment R. Consider B14, for which the binding signal came out at 33.9 enrichment R. As to B15, the binding signal was determined as 12.4 enrichment R.

B16 returned a binding signal of 0.338 enrichment R. Molecule B17 came in with a binding signal of 0.503 enrichment R. As for B18, the figure is 0.527 enrichment R. For B19, the binding signal turned out to be 0.717 enrichment R. As for B20, the figure is 1.52 enrichment R. As for B21, the figure is 8 enrichment R. As to B22, the binding signal was 1.6 enrichment R.
